We go through 33 compounds from PubChem BioAssay AID588763 (NMMLSC, 2011).

Potency and affinity values are given separately. Unmarked numbers belong to inactive results. Calls of active or inactive are those of the source. How the calls were made is not given here.

Sequence of Beta-2 adrenergic receptor (Homo sapiens) (P07550 whole entry, looked up): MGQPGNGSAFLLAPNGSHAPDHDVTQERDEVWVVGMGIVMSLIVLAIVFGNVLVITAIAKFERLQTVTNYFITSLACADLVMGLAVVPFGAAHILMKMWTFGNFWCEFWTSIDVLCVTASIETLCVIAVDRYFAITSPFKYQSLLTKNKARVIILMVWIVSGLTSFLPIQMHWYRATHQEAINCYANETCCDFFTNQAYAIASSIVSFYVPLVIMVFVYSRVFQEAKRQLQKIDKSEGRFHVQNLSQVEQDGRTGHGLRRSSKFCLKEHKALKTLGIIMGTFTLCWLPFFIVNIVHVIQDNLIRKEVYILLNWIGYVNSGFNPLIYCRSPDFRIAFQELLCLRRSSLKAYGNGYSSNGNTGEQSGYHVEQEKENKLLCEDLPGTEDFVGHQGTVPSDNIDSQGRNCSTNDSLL

This assay concerns the target Beta-2 adrenergic receptor (Homo sapiens) (UniProt P07550). The assay can be described thus: beta2AR agonists driving receptor internalization, dose response, cell-based, FAP fluorogen, flow cytometry, cherry pick 1 (AID 588763). Conditions: AM2.2-beta2AR cells, 90 min; series mostly up to 33 µM; activation (receptor internalization): at the top concentration. In general terms: In flow cytometry, cells or beads pass a laser one at a time.
On to `CCOC(=O)c1ccc(N=c2sc(C(=O)OC)cc(=O)n2-c2ccc(C(=O)OCC)cc2)cc1`, for which the “activation (receptor internalization)” value is 35%.

On to `COc1ccc(S(=O)(=O)N(C)CC(=O)N2CCN(c3ccc(F)cc3)CC2)cc1OC`, for which the compound was called inactive.

On to `COc1cccc(OC)c1C(=O)Nc1ccc(NC(=O)c2ccco2)cc1`, for which the “activation (receptor internalization)” value is -20%.

For the compound `Cc1cnn(-c2nc(-c3ccccc3)cc(-c3ccccc3)n2)c1`, the “activation (receptor internalization)” value was 107%.

Regarding `O=C(c1cc(COc2ccc(F)cc2Cl)on1)N1CC2C[C@@H]3CC1C[C@H](C2)C3`, the “activation (receptor internalization)” value was -19%.

For the compound `COc1ccccc1CNC(=O)CCn1c(=O)[nH]c2ccsc2c1=O`, the result was inactive.

Consider `COc1cccc(-c2ccc(NC(=O)C3CCCN(Cc4ccccn4)C3)cc2)c1` (stereo not drawn), for which the “activation (receptor internalization)” value is 11.9%.

For `O=C(Nc1cccc(-c2nc3cccnc3s2)c1)C1c2ccccc2Oc2ccccc21`, the “activation (receptor internalization)” value is 87.7%.

Consider `O=C(Nc1ccc(S(=O)(=O)N2CCCCC2c2cccnc2)cc1)c1ccccc1F` (stereo not drawn), for which the “activation (receptor internalization)” value is 27.6%.

On to `CCOc1cccc(CN2CCC(Oc3ccc(C(=O)N4CCCC4)cc3)CC2)c1`, for which the “activation (receptor internalization)” value is -17.1%.

`Cc1cc(S(=O)(=O)N2CCOCC2)ccc1OCC(=O)Nc1ccccc1F`: the “activation (receptor internalization)” value is -7.22%.

As for `CN(C)S(=O)(=O)c1cccc(NC(=O)c2ccc(N3CCOCC3)c([N+](=O)[O-])c2)c1`, the “activation (receptor internalization)” value is 109%.

For the compound `COC(=O)c1ccc(CN2CCC(Oc3ccc(C(=O)N4CCCCC4)cc3)CC2)cc1`, the “activation (receptor internalization)” value was -1.5%.

Consider `COc1ccc(-n2nc3c(N4CCC(C(=O)NCc5cccc(C)c5)CC4)nnc(C)c3c2C)cc1`, for which the “activation (receptor internalization)” value was 48.5%.

Consider `Cc1ccc(OCC(O)Cn2c(=N)n(Cc3ccccc3)c3ccccc32)cc1` (stereo not drawn), for which the “activation (receptor internalization)” value was 45.7%.

Take `COc1ccc(S(=O)(=O)N(C)CC(=O)N2CCN(c3ccccc3)CC2)cc1`: the “activation (receptor internalization)” value is -25.8%.

Consider `O=C(CN1CCOCC1)N1CCN(c2nnc(-c3ccccc3)c3ccccc23)CC1`, for which the “activation (receptor internalization)” value is 101%.

Turning to `CC1CCCN(C(C(=O)Nc2ccc3c(c2)OCO3)c2ccccc2)C1` (stereo not drawn), the “activation (receptor internalization)” value was 35.9%.

As for `N=c1n(CC(=O)c2ccc(Br)cc2)c2ccccc2n1Cc1ccccc1`, the “activation (receptor internalization)” value was 110%.

Take `CC(NCc1ccc(OCc2ccc(Cl)cc2)cc1)C(O)c1ccccc1` (stereo not drawn): the “activation (receptor internalization)” value is 66.1%.

For `N=c1n(Cc2ccc(Cl)cc2)c2ccccc2n1CC(O)COc1ccccc1` (stereo not drawn), the “activation (receptor internalization)” value is 88.3%.

On to `O=C(Nc1ccc2oc(-c3ccccc3F)nc2c1)c1ccc2c(c1)OCCO2`, for which the “activation (receptor internalization)” value was 22.6%.

On to `COc1cccc(CN2CCC(Oc3ccc(C(=O)N4CCCCC4)cc3)CC2)c1`, for which the “activation (receptor internalization)” value is 2.46%.

On to `CCOc1ccc(NC(=O)Cn2nnc(-c3ccccc3NC(=O)C3CC3)n2)cc1`, for which the “activation (receptor internalization)” value is -7%.

With `COc1ccc(-n2nc3c(N4CCC(C(=O)NCc5ccco5)CC4)nnc(C)c3c2C)cc1`, the “activation (receptor internalization)” value is 11%.

For the compound `CCOc1ccc(CNC(=O)C2CCN(c3nnc(C)c4c(C)n(-c5ccc(C)cc5)nc34)CC2)cc1`, the “activation (receptor internalization)” value is 65.3%.

As for `Cc1cc(S(=O)(=O)N2CCOCC2)ccc1OCC(=O)Nc1cccc(C(F)(F)F)c1`, the “activation (receptor internalization)” value was 6.22%.

Turning to `Cc1ccc(NC(=O)c2cc(N3C(=O)C=CC3=O)ccc2N2CCOCC2)cc1`, the “activation (receptor internalization)” value is 110%.

As to `Cc1ccc(S(=O)(=O)c2ccc([N+](=O)[O-])o2)cc1`, the “activation (receptor internalization)” value is -470%.

With `COc1ccccc1C(=O)Nc1ccc(S(=O)(=O)N2CCCCC2c2cccnc2)cc1` (stereo not drawn), the “activation (receptor internalization)” value is -6.5%.

Consider `CSc1nc(SCCO)c2sc3nc(-c4ccco4)c4c(c3c2n1)CC(C)(C)OC4`, for which the “activation (receptor internalization)” value is 66%.

With `NS(=O)(=O)c1ccc(NC(=O)c2cccc(N3C(=O)c4ccccc4C3=O)c2)cc1`, the “activation (receptor internalization)” value was 95.3%.

In the case of `O=C(CCn1c(=O)[nH]c2ccsc2c1=O)NCc1ccc(F)cc1`, the “activation (receptor internalization)” value was -7.29%.
